# Assay results from PubChem BioAssay (EPA / NIEHS).
# More than one record can exist for a structure, and the calls need not agree. Calls of active or inactive are those of the source. Rule for the calls: active = hit-call score of the fitted dose curve at least 0.9, where 1 is the maximum; inactive = score below 0.9.
# What was measured:
# [1] = ATG_M_32_CIS: Attagene CIS-FACTORIAL HepG2 Assay for M32 Transcription Factor (Internal Marker) (AID 2282949); conditions: HepG2 Attagene cis-factorial M32 reporter, mRNA; actives raise or lower the signal;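 note: background control marker of the multiplexed CIS panel rather than a real target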
# Method in brief: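 Using DMSO as baseline, bidirectional curve fits were applied to reporter mRNA signals. These came from transiently transfected HepG2 cells exposed for 24 h, with RNA analysed by RT-PCR, FAM primer extension, HpaI digestion and CE.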
# [2] = ATG_M_06_CIS: Attagene CIS-FACTORIAL HepG2 Assay for M06 Transcription Factor (Internal Marker) (AID 2282950); conditions: HepG2 Attagene CIS-FACTORIAL M06 internal marker reporter; actives raise or lower the signal
# Method in brief: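 Cells (HepG2, transiently carrying cis-driven reporter units) receive chemical for 24 h before RNA isolation. Reporter cDNA is PCR-amplified, FAM-labelled by primer extension, HpaI-digested and sized on a capillary analyser.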
# [3] = biological target: Hypoxia-inducible factor 1-alpha (Homo sapiens) (UniProt Q16665); experiment: ATG_HIF1a_CIS: Attagene CIS-FACTORIAL HepG2 Assay for human Hypoxia Inducible Factor 1 (HIF1A) (AID 2282951); conditions: HepG2 Attagene cis-factorial HIF1a reporter transcription; actives raise or lower the signal
# Hypoxia-inducible factor 1-alpha (Homo sapiens), sequence (Q16665 whole entry, looked up): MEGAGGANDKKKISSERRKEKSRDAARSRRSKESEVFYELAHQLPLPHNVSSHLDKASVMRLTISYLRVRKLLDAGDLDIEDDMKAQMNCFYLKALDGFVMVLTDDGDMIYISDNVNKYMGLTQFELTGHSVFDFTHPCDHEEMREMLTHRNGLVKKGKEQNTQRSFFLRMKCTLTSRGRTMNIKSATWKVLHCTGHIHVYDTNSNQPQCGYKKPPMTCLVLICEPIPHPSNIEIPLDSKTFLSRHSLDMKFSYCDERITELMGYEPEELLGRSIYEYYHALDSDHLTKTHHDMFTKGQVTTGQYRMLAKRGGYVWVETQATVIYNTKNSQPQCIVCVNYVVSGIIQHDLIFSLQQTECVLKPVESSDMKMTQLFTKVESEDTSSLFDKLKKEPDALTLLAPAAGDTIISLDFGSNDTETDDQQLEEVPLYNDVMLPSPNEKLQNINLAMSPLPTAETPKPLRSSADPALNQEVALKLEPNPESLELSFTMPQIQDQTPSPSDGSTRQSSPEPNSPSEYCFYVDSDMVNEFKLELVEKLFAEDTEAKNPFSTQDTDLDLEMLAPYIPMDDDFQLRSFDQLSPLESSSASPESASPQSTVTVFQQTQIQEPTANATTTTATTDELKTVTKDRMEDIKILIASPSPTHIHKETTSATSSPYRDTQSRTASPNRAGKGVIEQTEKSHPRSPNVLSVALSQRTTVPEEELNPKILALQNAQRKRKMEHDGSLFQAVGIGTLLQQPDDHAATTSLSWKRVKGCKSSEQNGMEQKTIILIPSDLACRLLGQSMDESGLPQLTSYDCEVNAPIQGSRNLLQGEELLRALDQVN
# Method in brief: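 Dosed 24 h, transfected HepG2 cells yielded total RNA whose reporter transcripts were RT-PCR-amplified and sized by capillary electrophoresis using fluorescent labelling; DMSO defined baseline, with gain and loss of signal both fitted.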
# [4] = biological target: Hepatocyte nuclear factor 6 (Homo sapiens) (UniProt Q9UBC0); experiment: ATG_HNF6_CIS: Attagene CIS-FACTORIAL HepG2 Assay for human Hepatocyte Nuclear Factor 6 (HNF6) (AID 2282952); conditions: HepG2 Attagene cis-factorial HNF6 reporter transcription; actives raise or lower the signal
# Hepatocyte nuclear factor 6 (Homo sapiens), sequence (Q9UBC0 whole entry, looked up, the tested form may be a part): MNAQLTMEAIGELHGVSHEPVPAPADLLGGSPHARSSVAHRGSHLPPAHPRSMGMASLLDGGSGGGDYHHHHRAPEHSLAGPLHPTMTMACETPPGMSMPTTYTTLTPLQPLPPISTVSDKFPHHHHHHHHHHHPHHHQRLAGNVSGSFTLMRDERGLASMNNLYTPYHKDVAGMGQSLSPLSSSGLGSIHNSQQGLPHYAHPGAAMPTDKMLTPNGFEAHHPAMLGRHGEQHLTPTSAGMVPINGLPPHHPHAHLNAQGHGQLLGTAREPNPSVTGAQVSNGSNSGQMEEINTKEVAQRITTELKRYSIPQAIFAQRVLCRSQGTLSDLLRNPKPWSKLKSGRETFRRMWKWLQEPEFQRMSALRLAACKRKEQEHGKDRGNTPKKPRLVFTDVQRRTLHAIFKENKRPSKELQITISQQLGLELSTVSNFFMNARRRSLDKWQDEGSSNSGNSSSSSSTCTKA
# Method in brief: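 Twenty-four-hour chemical treatment of reporter-transfected HepG2 cells precedes RNA isolation, DNase-treated reverse transcription and PCR of reporter sequences. Labelled fragments are sized by capillary electrophoresis and fitted bidirectionally versus DMSO.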
# [5] = biological target: Heat shock factor protein 1 (Homo sapiens) (UniProt Q00613); experiment: ATG_HSE_CIS: Attagene CIS-FACTORIAL HepG2 Assay for human Heat Shock Transcription Factor 1 (HSE) (AID 2282953); conditions: HepG2 HSE cis-reporter, Attagene RNA transcription; actives raise or lower the signal
# Heat shock factor protein 1 (Homo sapiens), sequence (Q00613 whole entry, looked up): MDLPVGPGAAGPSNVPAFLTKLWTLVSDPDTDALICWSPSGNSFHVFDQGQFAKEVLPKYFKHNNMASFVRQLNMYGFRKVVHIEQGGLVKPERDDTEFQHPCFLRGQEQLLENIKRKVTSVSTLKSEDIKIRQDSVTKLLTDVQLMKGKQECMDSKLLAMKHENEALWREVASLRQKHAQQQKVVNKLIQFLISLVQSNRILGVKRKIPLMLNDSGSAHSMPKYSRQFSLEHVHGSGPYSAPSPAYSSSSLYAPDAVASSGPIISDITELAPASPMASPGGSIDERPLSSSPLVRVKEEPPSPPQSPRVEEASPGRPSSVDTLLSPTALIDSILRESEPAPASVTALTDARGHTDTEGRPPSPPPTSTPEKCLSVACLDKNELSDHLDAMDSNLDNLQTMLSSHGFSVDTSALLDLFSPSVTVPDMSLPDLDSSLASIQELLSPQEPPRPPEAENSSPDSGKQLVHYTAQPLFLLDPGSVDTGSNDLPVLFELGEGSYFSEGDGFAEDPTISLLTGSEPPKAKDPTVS
# Method in brief: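 Liver-derived HepG2 cells carry transiently introduced multiple reporter units governed by cis promoters. Reporter RNA measured 24 h post-dose through reverse transcription, PCR amplification, fluorescent labelling and capillary electrophoresis, normalised to DMSO.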
# [6] = ATG_MRE_CIS: Attagene CIS-FACTORIAL HepG2 Assay for human Metal Responsive Element (MRE) (AID 2282954); conditions: HepG2 MRE cis-reporter transcription, Attagene multiplex; actives raise or lower the signal
# Method in brief: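 Multiplexed cis-reporter assay in human HepG2 liver cells, 24 h incubation with test chemical. Reporter transcripts measured by RT-PCR and capillary electrophoresis; values from bidirectional curve fitting versus DMSO.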
# [7] = ATG_PXRE_CIS: Attagene CIS-FACTORIAL HepG2 Assay for human Pregnane X Receptor Element (PXRE) (AID 2282957); conditions: HepG2 Attagene CIS-FACTORIAL PXRE reporter, mRNA; actives raise or lower the signal
# Method in brief: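 Bidirectional activity, baselined to DMSO, derived from reporter mRNA fluorescence (RT-PCR plus capillary electrophoresis) in HepG2 cells bearing cis-promoter reporter units, 24 h exposure.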
# [8] = ATG_RORE_CIS: Attagene CIS-FACTORIAL HepG2 Assay for human RAR-related Orphan Receptor Element (RORE) (AID 2282959); conditions: HepG2 Attagene cis-factorial RORE reporter, mRNA; actives raise or lower the signal
# Method in brief: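 Transiently transfected HepG2 reporter cells were treated 24 h. Reporter transcripts were detected by RT-PCR and capillary electrophoresis, with bidirectional fitting against DMSO.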
# [9] = biological target: Transcription factor Sp1 (Homo sapiens) (UniProt P08047); experiment: ATG_Sp1_CIS: Attagene CIS-FACTORIAL HepG2 Assay for human Specificity Protein 1 (Sp1) (AID 2282961); conditions: HepG2 Sp1 cis-reporter transcription, actives raise or lower the signal
# Transcription factor Sp1 (Homo sapiens), sequence (P08047 whole entry, looked up, the tested form may be a part): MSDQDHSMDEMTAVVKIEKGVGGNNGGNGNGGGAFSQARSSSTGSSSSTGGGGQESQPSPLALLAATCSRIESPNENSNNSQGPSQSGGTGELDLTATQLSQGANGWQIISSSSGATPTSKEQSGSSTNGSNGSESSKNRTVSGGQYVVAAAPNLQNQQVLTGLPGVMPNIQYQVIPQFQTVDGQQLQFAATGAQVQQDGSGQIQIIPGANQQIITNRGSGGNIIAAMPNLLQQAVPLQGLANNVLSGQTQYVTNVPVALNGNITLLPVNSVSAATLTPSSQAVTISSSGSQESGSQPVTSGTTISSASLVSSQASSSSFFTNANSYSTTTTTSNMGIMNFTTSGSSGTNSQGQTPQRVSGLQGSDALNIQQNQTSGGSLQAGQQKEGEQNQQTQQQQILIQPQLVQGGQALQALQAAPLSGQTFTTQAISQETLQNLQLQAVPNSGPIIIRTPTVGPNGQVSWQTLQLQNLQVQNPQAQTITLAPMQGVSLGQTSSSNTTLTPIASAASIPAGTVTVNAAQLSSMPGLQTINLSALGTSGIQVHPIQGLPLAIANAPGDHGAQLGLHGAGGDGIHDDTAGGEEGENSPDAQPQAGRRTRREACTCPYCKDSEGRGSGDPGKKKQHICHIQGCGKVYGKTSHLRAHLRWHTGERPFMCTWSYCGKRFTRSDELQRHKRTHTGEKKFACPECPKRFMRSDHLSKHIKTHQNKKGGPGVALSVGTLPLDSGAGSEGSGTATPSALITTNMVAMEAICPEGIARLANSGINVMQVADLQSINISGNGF
# Method in brief: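 Endpoint reflects endogenous Sp1 transcriptional activity, not an exogenous fusion protein: HepG2 cells with transfected cis-regulated reporters, 24 h dosing, RT-PCR/capillary electrophoresis mRNA read-out, DMSO-normalised bidirectional fit.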
# [10] = ATG_SREBP_CIS: Attagene CIS-FACTORIAL HepG2 Assay for human Sterol Regulatory Element Binding (SREBP) (AID 2282962); conditions: HepG2 Attagene cis-factorial SREBP reporter, mRNA; actives raise or lower the signal
# Method in brief: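 Endogenous factor activity is measured in HepG2 through multiplexed reporter units under cis-element control. Following a 24 h incubation, reporter transcripts are reverse-transcribed, PCR-amplified and sized by capillary electrophoresis; activity is fitted in both directions relative to DMSO.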
# [11] = biological target: Signal transducer and activator of transcription 3 (Homo sapiens) (UniProt P40763); experiment: ATG_STAT3_CIS: Attagene CIS-FACTORIAL HepG2 Assay for human Signal Transducer and Activator of Transcription 3 (STAT3) (AID 2282963); conditions: HepG2, Attagene cis-factorial STAT3 reporter transcription; actives raise or lower the signal
# Signal transducer and activator of transcription 3 (Homo sapiens), sequence (P40763 whole entry, looked up): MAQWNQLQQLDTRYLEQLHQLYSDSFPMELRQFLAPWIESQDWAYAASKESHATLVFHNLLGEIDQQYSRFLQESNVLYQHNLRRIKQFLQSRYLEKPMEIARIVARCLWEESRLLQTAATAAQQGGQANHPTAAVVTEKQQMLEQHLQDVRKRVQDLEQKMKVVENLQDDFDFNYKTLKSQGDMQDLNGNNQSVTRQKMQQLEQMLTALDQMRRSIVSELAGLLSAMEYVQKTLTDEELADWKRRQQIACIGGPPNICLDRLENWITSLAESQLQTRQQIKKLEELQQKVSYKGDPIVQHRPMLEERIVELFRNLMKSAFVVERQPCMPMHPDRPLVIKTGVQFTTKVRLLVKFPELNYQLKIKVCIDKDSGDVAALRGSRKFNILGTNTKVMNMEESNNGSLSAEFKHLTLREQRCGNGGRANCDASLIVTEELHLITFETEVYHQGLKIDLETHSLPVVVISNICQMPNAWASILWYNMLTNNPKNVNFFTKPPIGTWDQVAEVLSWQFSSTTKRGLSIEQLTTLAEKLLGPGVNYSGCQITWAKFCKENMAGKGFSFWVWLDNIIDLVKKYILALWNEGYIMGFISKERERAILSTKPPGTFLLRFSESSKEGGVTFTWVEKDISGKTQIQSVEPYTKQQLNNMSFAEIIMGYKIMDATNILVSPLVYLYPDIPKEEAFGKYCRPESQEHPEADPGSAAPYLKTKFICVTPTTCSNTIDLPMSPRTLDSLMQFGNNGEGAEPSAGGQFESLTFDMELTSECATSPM
# Method in brief: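 Cis-factorial format: endogenous transcription factors in HepG2 drive transfected reporter units. After 24 h treatment, reporter RNA was reverse-transcribed, amplified, FAM-labelled and HpaI-digested before CE analysis; activity scored in both directions against DMSO.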
# [12] = ATG_TA_CIS: Attagene CIS-FACTORIAL HepG2 Assay for human TA Basal Promoter (AID 2282964); conditions: HepG2 Attagene CIS-factorial TA basal promoter reporter; actives raise or lower the signal
# Method in brief: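 Background internal-marker endpoint from a 52-component HepG2 cis-reporter panel. Cells treated 24 h; reporter transcripts quantified via RT-PCR and CE fluorescence against DMSO baseline.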
# [13] = ATG_TCF_b_cat_CIS: Attagene CIS-FACTORIAL HepG2 Assay for human T-Cell-Factor with beta-catenin (TCF/b-cat) (AID 2282965); conditions: HepG2 TCF/beta-catenin cis-reporter transcription, actives raise or lower the signal
# Method in brief: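 Measured: reporter mRNA in HepG2 transiently transfected with cis-promoter reporter units, 24 h after chemical addition. Fitting was bidirectional, DMSO as negative control.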
# [14] = ATG_TAL_CIS: Attagene CIS-FACTORIAL HepG2 Assay for human TAL Basal Promoter (AID 2282966); conditions: HepG2 Attagene cis-factorial TAL promoter reporter; actives raise or lower the signal;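 note: background control endpoint measuring basal TAL promoter reporter mRNA not a specific factor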
# Method in brief: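 Human hepatoma HepG2 cells, transfected with promoter-regulated reporter units, were treated 24 h. Reporter transcript levels, measured through RT-PCR and capillary electrophoresis, were fitted for gain or loss relative to DMSO.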
# [15] = ATG_TGFb_CIS: Attagene CIS-FACTORIAL HepG2 Assay for human Transforming Growth Factor (TGF) (AID 2282967); conditions: HepG2 Attagene CIS TGFb reporter, mRNA transcription; actives raise or lower the signal
# Method in brief: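 Liver HepG2 line, cis-factorial reporter panel, 24 h dosing. Quantitation: RT-PCR products labeled with 6-FAM, cut with HpaI, resolved by capillary electrophoresis; DMSO-referenced bidirectional analysis.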
# [16] = ATG_PBREM_CIS: Attagene CIS-FACTORIAL HepG2 Assay for human Phenobarbital-responsive Enhancer Module (PBREM) (AID 2282955); conditions: HepG2 PBREM cis-reporter, Attagene multiplexed transcription; actives raise or lower the signal
# Method in brief: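 Transfected liver-derived HepG2 cells exposed 24 h; PBREM reporter transcript quantified via RT-PCR and capillary electrophoresis, with activity in either direction referenced to DMSO.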
# [17] = ATG_PPRE_CIS: Attagene CIS-FACTORIAL HepG2 Assay for human Peroxisome Proliferator-activated Response Element (PPRE) (AID 2282958); conditions: HepG2 PPRE cis-element reporter, Attagene transcription factor profiling; actives raise or lower the signal
# Method in brief: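 Measured endpoint: PPRE-controlled reporter mRNA, detected by RT-PCR and capillary electrophoresis fluorescence, from transiently transfected HepG2 cells 24 h after dosing. Curves fitted in both directions using DMSO baseline.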
# [18] = ATG_Sox_CIS: Attagene CIS-FACTORIAL HepG2 Assay for human SRY-box transcription factor (SOX) (AID 2282960); conditions: HepG2 Attagene cis-factorial SOX reporter, mRNA; actives raise or lower the signal
# Method in brief: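 Gain- or loss-of-signal endpoint, fitted bidirectionally with DMSO as negative control. Based on reporter mRNA from transfected HepG2 cells harvested 24 h post-treatment and quantified via RT-PCR and capillary electrophoresis.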
# [19] = ATG_VDRE_CIS: Attagene CIS-FACTORIAL HepG2 Assay for human Vitamin D Receptor Element (VDRE) (AID 2282968); conditions: HepG2 VDRE cis-reporter transcription, actives raise or lower the signal
# Method in brief: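 Measures endogenous factor activity through cis-element-driven reporter transcripts in transiently transfected HepG2. Cells are treated 24 h; reporter mRNA is quantified by RT-PCR and capillary electrophoresis; fitting is bidirectional.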
# [20] = biological target: Paired box protein Pax-6 (Homo sapiens) (UniProt P26367); experiment: ATG_Pax6_CIS: Attagene CIS-FACTORIAL HepG2 Assay for human Paired Box 6 (PAX6) (AID 2282956); conditions: HepG2 CIS-FACTORIAL PAX6 reporter transcription, RNA readout; actives raise or lower the signal
# Paired box protein Pax-6 (Homo sapiens), sequence (P26367 whole entry, looked up): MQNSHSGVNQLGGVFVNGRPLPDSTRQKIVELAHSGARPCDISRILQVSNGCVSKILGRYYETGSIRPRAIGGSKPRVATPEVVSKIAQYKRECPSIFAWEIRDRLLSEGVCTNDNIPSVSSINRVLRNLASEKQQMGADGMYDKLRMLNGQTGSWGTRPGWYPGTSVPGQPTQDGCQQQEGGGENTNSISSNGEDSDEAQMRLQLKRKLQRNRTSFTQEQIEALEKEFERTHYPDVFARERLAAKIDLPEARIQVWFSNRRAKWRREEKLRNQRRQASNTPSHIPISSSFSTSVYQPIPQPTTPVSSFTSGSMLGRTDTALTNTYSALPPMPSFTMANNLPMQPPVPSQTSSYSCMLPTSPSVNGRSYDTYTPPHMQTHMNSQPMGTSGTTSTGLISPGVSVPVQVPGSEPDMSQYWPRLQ
# Method in brief: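 Fluorescent RT-PCR products separated by capillary electrophoresis report PAX6-linked promoter mRNA in HepG2 cells 24 h post-dose. Curves fitted bidirectionally, DMSO as negative control.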
compound,measurement,setting,value
CCCCCCCCCCCC,outcome,[1],inactive
same,outcome,[2],inactive
same,outcome,[3],inactive
same,outcome,[4],inactive
same,outcome,[5],inactive
same,outcome,[6],inactive
same,AC50,[7],4.16 µM (active)
same,outcome,[7],inactive
same,outcome,[8],inactive
same,outcome,[9],inactive
same,outcome,[10],inactive
same,outcome,[11],inactive
same,outcome,[12],inactive
same,outcome,[13],inactive
same,outcome,[14],inactive
same,AC50,[15],124 µM (active)
same,outcome,[15],inactive
C=CC(=O)OCCC(F)(F)C(F)(F)C(F)(F)C(F)(F)C(F)(F)C(F)(F)F,outcome,[1],inactive
same,outcome,[2],inactive
same,outcome,[3],inactive
same,outcome,[4],inactive
same,outcome,[5],inactive
same,outcome,[6],inactive
same,outcome,[16],inactive
same,outcome,[7],inactive
same,outcome,[17],inactive
same,outcome,[18],inactive
same,outcome,[9],inactive
same,outcome,[11],inactive
same,outcome,[12],inactive
same,outcome,[13],inactive
same,outcome,[14],inactive
same,outcome,[15],inactive
same,outcome,[19],inactive
CCC(=O)O,outcome,[1],inactive
same,outcome,[2],inactive
same,outcome,[3],inactive
same,outcome,[4],inactive
same,outcome,[5],inactive
same,outcome,[6],inactive
same,outcome,[20],inactive
same,outcome,[7],inactive
same,outcome,[17],inactive
same,outcome,[8],inactive
same,outcome,[18],inactive
same,outcome,[9],inactive
same,outcome,[10],inactive
same,outcome,[11],inactive
same,outcome,[12],inactive
same,outcome,[13],inactive
same,outcome,[14],inactive
same,outcome,[19],inactive
O=C1c2ccccc2C(=O)c2c(O)c(O)cc(O)c21,outcome,[1],inactive
same,outcome,[2],inactive
same,outcome,[3],inactive
same,outcome,[4],inactive
same,outcome,[5],inactive
same,outcome,[6],inactive
same,outcome,[16],inactive
same,outcome,[17],inactive
same,outcome,[8],inactive
same,outcome,[9],inactive
same,outcome,[10],inactive
same,outcome,[11],inactive
same,outcome,[12],inactive
same,outcome,[13],inactive
same,outcome,[14],inactive
same,outcome,[15],inactive
same,outcome,[19],inactive
CCC(=O)C=Cc1ccc(OC)cc1,outcome,[1],inactive
same,outcome,[2],inactive
same,AC50,[3],62.7 µM (active)
same,AC50,[4],124 µM (active)
same,AC50,[5],145 µM (active)
same,AC50,[6],65.4 µM (active)
same,outcome,[16],inactive
same,outcome,[17],inactive
same,outcome,[8],inactive
same,AC50,[18],70.4 µM (active)
same,outcome,[9],inactive
same,outcome,[11],inactive
same,outcome,[12],inactive
same,outcome,[13],inactive
same,AC50,[19],65.6 µM (active)
C[C@]12CC[C@@H]3c4ccc(O)cc4CC[C@H]3[C@@H]1CC[C@@H]2OC(=O)CCC1CCCC1,AC50,[1],164 µM (active)
same,outcome,[2],inactive
same,outcome,[3],inactive
same,AC50,[4],125 µM (active)
same,outcome,[5],inactive
same,outcome,[6],inactive
same,outcome,[16],inactive
same,AC50,[17],100 µM (active)
same,AC50,[18],163 µM (active)
same,outcome,[9],inactive
same,outcome,[10],inactive
same,outcome,[11],inactive
same,outcome,[12],inactive
same,outcome,[13],inactive
same,outcome,[14],inactive
same,outcome,[15],inactive
same,outcome,[19],inactive
Cc1ccccc1OCC(=O)O,outcome,[1],inactive
same,outcome,[2],inactive
same,outcome,[3],inactive
same,outcome,[4],inactive
same,outcome,[5],inactive
same,outcome,[6],inactive
same,outcome,[16],inactive
same,outcome,[17],inactive
same,outcome,[8],inactive
same,outcome,[18],inactive
same,outcome,[9],inactive
same,outcome,[10],inactive
same,outcome,[11],inactive
same,outcome,[12],inactive
same,outcome,[13],inactive
same,outcome,[14],inactive
same,outcome,[19],inactive
